Laboratory results from PubChem BioAssay.
Records with an inconclusive call do not appear. The source made the active and inactive calls.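 How the source made its calls, unless noted: active means normalized viability below 100% at a tested concentration; inactive means the rest.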

Key:
[1] = viability loss in pontine glioma line – cell-based, SU-DIPG-XVII, MIPE5.0, CellTiter-Glo, qHTS, dose response (AID 1347060; cut-off not given, nearly all actives have AC50 up to about 26 µM;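 further: cells exposed to compound for 48 hours before viability readout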); details: CellTiter-Glo ATP luminescence
[2] = viability loss in pontine glioma line – cell-based, SU-DIPG-XIII, MIPE4.0, CellTiter-Glo, qHTS, dose response (AID 1347061; cut-off not given, nearly all actives have AC50 up to about 37 µM;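 further: cells exposed to compound for 48 hours before readout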); details: CellTiter-Glo ATP luminescence
[3] = viability loss in pontine glioma line – cell-based, SU-DIPG-XIII, MIPE5.0, CellTiter-Glo, qHTS, dose response (AID 1347064; cut-off not given, nearly all actives have AC50 up to about 23 µM;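 further: cells exposed to compound for 48 hours before the viability read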); details: CellTiter-Glo ATP luminescence
[4] = viability loss in pontine glioma line – cell-based, SU-DIPG-XXV, MIPE5.0, CellTiter-Glo, qHTS, dose response (AID 1347065; cut-off not given, nearly all actives have AC50 up to about 26 µM;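 further: cells exposed to compound for 48 hours before ATP readout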); details: CellTiter-Glo ATP luminescence
[5] = JHH-DIPG-1 glioma cell viability, MIPE5.0 library, CellTiter-Glo luminescence, qHTS (AID 1347067; cut-off not given, nearly all actives have AC50 up to about 26 µM;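 further: cells exposed to compound for 48 hours before readout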); details: JHH-DIPG-1 glioma viability, CellTiter-Glo ATP luminescence
[6] = growth inhibition of DIPG cells – cell-based, MIPE5.0 library, qHTS (AID 1347068; cut-off not given, nearly all actives have IC50 up to about 30 µM); details: SU-DIPG-XXV viability
[7] = viability loss with induced miR-34 in A549 – imaging, A549 dox-inducible miR-34, nuclei and caspase counts, primary screen (AID 1347080;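 active means compounds whose cell count with miR-34 switched on is under 0.7 times the count with it off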); details: A549 miR-34 inducible, Hoechst nuclei count, 48 h
[8] = compounds altering HSF1 focus formation in cells – imaging, Selleck Cancer Library (AID 1347162; in the data active means plate-normalised HSF1 focus index below about 0.46); details: human cells, HSF1 nuclear foci imaging, at 10 µM; SSMD: measured here: HSF1 foci SSMD mean; cell count: measured here: cell number; plate-normalised HSF1 focus index: stronger effect = lower value
[9] = MELAS cybrid and Rieske KO viability enhancers – cell-based, MELAS cybrids, Rieske KO mouse fibroblasts, CellTiter-Glo, primary screen (AID 1508586;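 active means mean z-score across replicates of 1.96 or higher in either the MELAS or the Rieske mutant cell line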;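 further: z relative to plate mean and SD of compound and empty wells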); details: low glucose
[10] = drug combination growth inhibition, ovarian cancer – cell-based, oncology-focused library, rucaparib conditional, profiling panel (AID 1508598); details: patient-derived ovarian cancer cells, CellTiter-Glo viability, 144 h, stronger effect = lower value
[11] = growth inhibition of DIPG cells – cell-based, MIPE4.0 library, CellTiter-Glo luminescence, qHTS (AID 1347066; cut-off not given, nearly all actives have AC50 up to about 30 µM;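 further: cells exposed to compound for 48 hours before readout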); details: SU-DIPG-VI viability, CellTiter-Glo ATP luminescence
[12] = at 0.000305 µM, OCI-C5x cells, with rucaparib 10 µM, 100% = cells with rucaparib alone
[13] = at 0.000305 µM, OCI-C5x cells, without rucaparib
[14] = at 0.000305 µM, OCI-P5x cells, with rucaparib 20 µM, 100% = cells with rucaparib alone
[15] = at 0.000305 µM, OCI-P5x cells, without rucaparib
[16] = at 0.00122 µM, OCI-C5x cells, with rucaparib 10 µM, 100% = cells with rucaparib alone
[17] = at 0.00122 µM, OCI-C5x cells, without rucaparib
[18] = at 0.00122 µM, OCI-P5x cells, with rucaparib 20 µM, 100% = cells with rucaparib alone
[19] = at 0.00122 µM, OCI-P5x cells, without rucaparib
[20] = at 0.00488 µM, OCI-C5x cells, with rucaparib 10 µM, 100% = cells with rucaparib alone
[21] = at 0.00488 µM, OCI-C5x cells, without rucaparib
[22] = at 0.00488 µM, OCI-P5x cells, with rucaparib 20 µM, 100% = cells with rucaparib alone
[23] = at 0.00488 µM, OCI-P5x cells, without rucaparib
[24] = at 0.0195 µM, OCI-C5x cells, with rucaparib 10 µM, 100% = cells with rucaparib alone
[25] = at 0.0195 µM, OCI-C5x cells, without rucaparib
[26] = at 0.0195 µM, OCI-P5x cells, with rucaparib 20 µM, 100% = cells with rucaparib alone
[27] = at 0.0195 µM, OCI-P5x cells, without rucaparib
[28] = at 0.0781 µM, OCI-C5x cells, with rucaparib 10 µM, 100% = cells with rucaparib alone
[29] = at 0.0781 µM, OCI-C5x cells, without rucaparib
[30] = at 0.0781 µM, OCI-P5x cells, with rucaparib 20 µM, 100% = cells with rucaparib alone
[31] = at 0.0781 µM, OCI-P5x cells, without rucaparib
[32] = at 0.313 µM, OCI-C5x cells, with rucaparib 10 µM, 100% = cells with rucaparib alone
[33] = at 0.313 µM, OCI-C5x cells, without rucaparib
[34] = at 0.313 µM, OCI-P5x cells, with rucaparib 20 µM, 100% = cells with rucaparib alone
[35] = at 0.313 µM, OCI-P5x cells, without rucaparib
[36] = at 1.25 µM, OCI-C5x cells, with rucaparib 10 µM, 100% = cells with rucaparib alone
[37] = at 1.25 µM, OCI-C5x cells, without rucaparib
[38] = at 1.25 µM, OCI-P5x cells, with rucaparib 20 µM, 100% = cells with rucaparib alone
[39] = at 1.25 µM, OCI-P5x cells, without rucaparib
[40] = at 5 µM, OCI-C5x cells, with rucaparib 10 µM, 100% = cells with rucaparib alone
[41] = at 5 µM, OCI-C5x cells, without rucaparib
[42] = at 5 µM, OCI-P5x cells, with rucaparib 20 µM, 100% = cells with rucaparib alone
[43] = at 5 µM, OCI-P5x cells, without rucaparib

CC(C)(C)c1cc(NC(=O)Nc2ccc(-c3cn4c(n3)sc3cc(OCCN5CCOCC5)ccc34)cc2)no1
0.781: fold change ([7]; measured here: relative caspase fold change +Dox/-Dox)
active: AC50 [1] 23.5 µM | AC50 [3] 14.8 µM | AC50 [4] 16.6 µM | AC50 [5] 20.9 µM | z-score ([9]; MELAS cybrid survival, CellTiter-Glo 48 h, stronger effect = higher value) 4.33 | viability [10, 14] 87.1% | viability [10, 15] 82.2% | viability [10, 17] 95% | viability [10, 18] 93.1% | viability [10, 19] 87% | viability [10, 21] 88.6% | viability [10, 22] 91.7% | viability [10, 23] 93.5% | viability [10, 27] 93.7% | viability [10, 30] 86.7% | viability [10, 31] 90.6% | viability [10, 34] 82.2% | viability [10, 35] 99% | viability [10, 38] 83.4% | viability [10, 39] 87.4% | viability [10, 42] 31.2% | viability [10, 43] 70.6%
-2.86: z-score ([9]; Rieske KO mouse fibroblast survival, CellTiter-Glo 72 h)
inactive: outcome [2] | outcome [6] | fold change ([7]; stronger effect = lower value, cell number ratio, induced over uninduced) 1 | plate-normalised HSF1 focus index [8] 1.05 | viability [10, 12] 105% | viability [10, 13] 104% | viability [10, 16] 112% | viability [10, 20] 105% | viability [10, 24] 107% | viability [10, 25] 101% | viability [10, 26] 103% | viability [10, 28] 111% | viability [10, 29] 112% | viability [10, 32] 115% | viability [10, 33] 108% | viability [10, 36] 108% | viability [10, 37] 128% | viability [10, 40] 100% | viability [10, 41] 107%
6510: cell count ([7]; measured here: total cells without miR-34 induction)
0.734: SSMD [8]
6520: cell count ([7]; measured here: total cells with miR-34 induction, stronger effect = lower value)
7630: cell count [8]

CO[C@@H](C(=O)N1Cc2[nH]nc(NC(=O)c3ccc(N4CCN(C)CC4)cc3)c2C1)c1ccccc1
1.91: SSMD [8]
6850: cell count [8]
inactive: outcome [11] | plate-normalised HSF1 focus index [8] 1.1 | viability [10, 12] 122% | viability [10, 16] 113% | viability [10, 17] 106% | viability [10, 21] 104% | viability [10, 37] 112%
active: AC50 [1] 0.525 µM | AC50 [2] 1.87 µM | AC50 [3] 1.05 µM | AC50 [4] 0.372 µM | viability [10, 13] 95% | viability [10, 14] 88.8% | viability [10, 15] 84.6% | viability [10, 18] 89.5% | viability [10, 19] 84.3% | viability [10, 20] 96% | viability [10, 22] 91.4% | viability [10, 23] 88.2% | viability [10, 24] 96.4% | viability [10, 25] 81% | viability [10, 26] 95.5% | viability [10, 27] 93.2% | viability [10, 28] 57.5% | viability [10, 29] 79.9% | viability [10, 30] 91.5% | viability [10, 31] 73.7% | viability [10, 32] 66.2% | viability [10, 33] 89.6% | viability [10, 34] 75.2% | viability [10, 35] 64.1% | viability [10, 36] 84.8% | viability [10, 38] 72.6% | viability [10, 39] 60% | viability [10, 40] 71.1% | viability [10, 41] 88.4% | viability [10, 42] 19.1% | viability [10, 43] 17%
